Experimental data reported in PubChem BioAssay AID1700 (The Scripps Research Institute Molecular Screening Center, 2009).
About 670 (0.23%) of roughly 290,000 compounds were called active. The sample as a whole holds a higher share of actives than the screen did. Values without a mark were called inactive.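 The calls were made as follows: active = inhibition above a per-plate limit of that plate's mean compound inhibition plus 3 SD (cut at about 60% in these data); inactive = the rest.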

Assay: suppression of KLF5 promoter-driven luciferase – DLD-1 cells, luminescence, primary screen (AID 1700);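 also: 0% = DMSO wells and 100% = LY294002 at 200 µM; higher means less KLF5 promoter-driven luciferase light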
Settings: DLD-1 KLF5 promoter-luciferase reporter, at 5 µM, stronger effect = higher value

| Structure (SMILES) | inhibition |
| --- | --- |
| CCN(CC)c1ccc([N+](=O)[O-])c2cccnc12 | -21% |
| COc1cc2nc(N3CCN(C(=O)[C@@H]4CCCO4)CC3)nc(N)c2cc1OC | -16.5% |
| O=C1NC(=O)C(CCc2ccccn2)(Cc2cccc(Cl)c2Cl)C(=O)N1c1ccc(Br)cc1 (stereo not given) | -5.72% |
| CCCCCCCCCCCCn1ccc(=N)cc1 | 75.9% (active) |
| COc1ccc(N2C(=O)/C(=C/c3ccco3)C(=O)NC2=S)cc1 | -5.05% |
